A word on the AC50: it is the concentration at which the activity in the assay is half-maximal.

In all, about 16,000 compounds went through this assay and about 5,100 (32%) were called active. Inconclusive results (about 25%) are left out. This is one part of the list. Values without a mark were called inactive. Calls come from the whole dose curve; as a rule, active = well fitted curve in the direction sought with a large enough effect; inconclusive = small, poorly fitted or top-dose-only effect, or effect the other way; inactive = no such curve, though single readings can be large or run the other way.
% is set by controls: 0 for no effect and ±100 for the full control effect.

The target in this test is Cytochrome P450 3A4 (Homo sapiens) (UniProt P08684). Description: Cytochrome panel assay with activity outcomes. Particulars: recombinant CYP, pro-luciferin dealkylation, luminescence, p450-cyp3a4; series mostly up to 57.1 µM; activity, negative = inhibition: at the top concentration.
Chain of Cytochrome P450 3A4 (Homo sapiens) (P08684 whole entry, looked up): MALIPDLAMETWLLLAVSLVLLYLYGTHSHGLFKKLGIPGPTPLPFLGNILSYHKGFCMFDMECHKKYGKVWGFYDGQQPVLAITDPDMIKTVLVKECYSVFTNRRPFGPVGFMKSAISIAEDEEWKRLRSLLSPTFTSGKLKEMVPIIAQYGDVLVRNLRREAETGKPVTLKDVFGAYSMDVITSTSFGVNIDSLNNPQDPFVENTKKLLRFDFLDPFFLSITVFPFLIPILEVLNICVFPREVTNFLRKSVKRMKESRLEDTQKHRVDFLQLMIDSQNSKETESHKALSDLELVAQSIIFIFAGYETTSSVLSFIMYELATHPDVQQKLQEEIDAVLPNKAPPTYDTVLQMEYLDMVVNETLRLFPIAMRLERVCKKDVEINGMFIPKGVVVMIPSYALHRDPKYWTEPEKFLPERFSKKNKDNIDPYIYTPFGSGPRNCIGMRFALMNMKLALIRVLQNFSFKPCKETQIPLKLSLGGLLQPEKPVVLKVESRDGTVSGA
Turning to `COc1cc(-c2nnc(SCC3(c4ccccc4)OCCO3)o2)cc(OC)c1OC`, the AC50 was 4.47 µM (active).

Take `CC1CCN(CC[C@H]2CCCN2S(=O)(=O)c2cccc(O)c2)CC1`: the “activity, negative = inhibition” value was -17.8%.

In the case of `Nc1nc(N)[n+]([O-])c(N)c1NCO`, the activity, negative = inhibition is -2.59% [at 11.4 µM]. Still for that read-out and setting: under `CC(C)C(=O)N[C@H]1CCCN1C(=O)/C=C\c1ccccc1` stands -20.7% [at 11.4 µM]. Consider `COc1ccccc1NC(=O)c1ccc(-n2cccn2)nc1`, for which the “activity, negative = inhibition” value is 0.809%. For `Cc1ccc(/C=N/NC(=O)CSc2nc3nc(C)cc(C)n3n2)cc1`, the AC50 is 15.8 µM (active). Consider `CC(=O)O[C@H]1CC[C@@]2(C)C(=CC[C@@H]3[C@H]4CC[C@@H]([C@H](C)C(=O)O)[C@]4(C)CC[C@H]32)C1`, for which the activity, negative = inhibition was 1.09% [at 11.4 µM]. Regarding `CCOC(=O)N/N=C1/C[C@@H](O)[C@@H](O)[C@@H]2[C@@H]3C(=O)N(Cc4ccccc4)C(=O)[C@H]3CC[C@@H]12`, the activity, negative = inhibition was -18.3% [at 11.4 µM].

Take `COc1ccccc1NC(=O)CN1CCN(C2c3ccccc3-c3ccccc32)CC1`: the AC50 is 12.6 µM (active). Take `O=c1/c(=C\c2ccc(O)cc2)sc2n1C(c1ccccc1)C(c1ccccc1)=NN=2` (configuration not stated): the activity, negative = inhibition is 20.5% [at 0.457 µM]. Consider `O=C(c1ccncc1)N1CCC2(CCN(Cc3ccccc3)CC2)CC1`, for which the concentration at half-maximal activity (AC50) is 15.8 µM (active).

Consider `O=C(O)Cc1cc(I)c(Oc2ccc(O)c(I)c2)c(I)c1`, for which the activity, negative = inhibition is -23.6% [at 25.6 µM].

Turning to `c1ccc(C(c2ccccc2)N2CC[C@@]3(CCCNC3)C2)cc1`, the half-maximal activity concentration (AC50) is 7.94 µM (active).

With `COC1(OC)N=C(NC(=O)Nc2ccccc2)C2(C#N)C(c3ccccc3)C12C#N` (configuration not stated), the “activity, negative = inhibition” value is -7.34%. Same read-out and setting: the result for `O=C(CO)N/N=C/c1ccccc1F` reads -1.22%; that for `NS(=O)(=O)c1nc(S(=O)(=O)O)c2[nH]cnc2n1`, -3.98% [at 11.4 µM].

In the case of `O=C(OCCN1CCCCC1)c1c[nH]c2ccccc12`, the AC50 result is “inactive”. For `O=[N+]([O-])c1cccc(-c2nc(-c3ccccc3)c(-c3cccs3)[nH]2)c1`, the activity, negative = inhibition is -13.1% [at 2.29 µM].

Take `COc1cc(OC)c(C2C(C(=O)Nc3ccc(C)cc3C)=C(C)Nc3ncnn32)cc1OC` (configuration not stated): the AC50 is 8.91 µM (active). Turning to `O=C(O)C(Sc1ccc(Cl)cc1)Sc1ccc(Cl)cc1`, the activity, negative = inhibition is 12.3% [at 11.4 µM]. Turning to `COC(=O)[C@@]1(Cc2ccc(F)cc2)[C@H]2c3cc(C(=O)N4CCCC4)n(CCc4ccc(O)c(O)c4)c3C[C@H]2CN1C(=O)c1ccccc1`, the concentration at half-maximal activity (AC50) is 2.51 µM (active). Still for that read-out and setting: under `COC(=O)[C@@]1(Cc2ccc(F)cc2)[C@H]2c3cc(C(=O)N4CCCC4)n(CCc4ccc(OC)c(Br)c4)c3C[C@H]2CN1C(=O)c1ccccc1` stands 2.51 µM (active). On to `COCCNc1nc(-c2ccccc2C(F)(F)F)nc2ccccc12`, for which the AC50 is 12.6 µM (active). On to `CCCN(CCC)C(=S)NC(=O)c1ccc(Cl)cc1Cl`, for which the AC50 is 14.1 µM (active).

`CCOC(=O)c1cc2c(ccn2C)n1CC(=O)N1CCCC(C)C1` (configuration not stated): the AC50 was 14.1 µM (active). `COc1ccc(CCNC(=O)C2CCN(S(=O)(=O)N3CC(C)CC(C)C3)CC2)cc1OC` (configuration not stated): the half-maximal activity concentration (AC50) is 7.08 µM (active). As to `Cc1scc(C(=O)NNC(=S)NCC2CCCO2)c1C` (configuration not stated), the “activity, negative = inhibition” value is -19.7%.

Consider `Cc1cc(NC(=O)c2ccccc2Cl)no1`, for which the “activity, negative = inhibition” value was -14.3%.

`CCN(CC)CC[n+]1ccc2c(C)c3[nH]c4ccc(O)cc4c3c(C)c2c1`: the activity, negative = inhibition was -18.3% [at 11.4 µM]. With `Cc1nn(-c2ccc(Cl)cc2)c2sc(C(=O)c3c(N)n(C)c(=O)n(C)c3=O)cc12`, the activity, negative = inhibition is 7.37% [at 2.29 µM]. Regarding `COc1ccc(-c2nc3cnc(N4CCNCC4)nc3n(Cc3cccc(OC)c3)c2=O)cc1`, the AC50 was 15.8 µM (active). For the compound `C=CCN1C(=O)CN=C1Nc1ccccc1`, the “activity, negative = inhibition” value is -22.2%. Same read-out and setting: the result for `O=C(O)c1ccc(NCc2nc3cc4ccccc4cc3[nH]2)cc1` reads -11.9% [at 11.4 µM]. Still for that read-out and setting: the result for `Nc1nc(Cl)nc2c1ncn2[C@@H]1O[C@@H](CO)[C@@H](O)[C@H]1O` reads 3.91%; that for `COCC(=O)N1CCC[C@@]2(CCN(c3ncccn3)C2)C1`, -13.1%; that for `CCN(CCO)Cc1csc2cccc(Br)c12`, -1.38%. As to `CCCCOc1ccc(C(=O)NCc2ccco2)cc1`, the “activity, negative = inhibition” value was -3.62%. Same read-out and setting: under `COc1cccc(C(=O)NCCN2CCOCC2)c1` stands -9.86%. With `O=C(Nc1cccc(NC(=O)c2ccc(-c3cccc(Br)c3)o2)c1)c1ccco1`, the AC50 is 5.01 µM (active). As to `CC1Cc2ccccc2N1C(=O)c1cc2c(=O)n3ccccc3nc2n1C` (configuration not stated), the “activity, negative = inhibition” value is -16.7%.

On to `NS(=O)(=O)c1cccc2c1c([N+](=O)[O-])cc1[nH]c(=O)c(=O)[nH]c12`, for which the “activity, negative = inhibition” value is -7.86%. As to `Cc1sc(NC(=O)C2CCCCC2)c(C#N)c1-c1ccccc1`, the half-maximal activity concentration (AC50) is 8.91 µM (active). Regarding `Cc1ccc(-n2c(=O)[nH]cc(C(=O)N3CCc4ccccc43)c2=O)cc1`, the “activity, negative = inhibition” value is -21.6%. Consider `Cc1[nH]n(C(C)(C)C)c(=O)c1Sc1ccccc1`, for which the “activity, negative = inhibition” value is 28.8%. Still for that read-out and setting: the result for `Cc1n[nH]c(=O)n1-c1cccc(C(F)(F)F)c1` reads 5.28%; that for `CCCCCCCCCCCCCCC/C=C\[C@H](O)[C@@H](NC(=O)CCCCCCCCCCCCC)OC` (tested in a mixture with another compound), 15.6%. Turning to `Cc1nn(C(=O)c2ccco2)c(C)c1Sc1ccc(Br)cc1`, the “activity, negative = inhibition” value is -4.98%. As for `COc1ccc2nc3oc(C(=O)NCc4cccs4)cc3cc2c1`, the “activity, negative = inhibition” value was -23.2%. On the same count and under the same terms, under `O=C(NNC(=O)c1ccccc1-n1cccc1)c1ccccc1` stands -20.3%. As for `CCc1ccc(CN(C(=O)c2cc3ccccc3oc2=O)C2CCS(=O)(=O)C2)cc1` (configuration not stated), the half-maximal activity concentration (AC50) is 14.1 µM (active). `CCC/C=C(\CCC)C(NS(=O)(=O)c1ccc(Cl)cc1)c1ccc(C(=O)OC)cc1` (configuration not stated): the AC50 was 3.98 µM (active).

As to `CCNc1ccc(Br)cc(C(=O)/C=C/c2ccc3c(c2)OCO3)c1=O`, the AC50 was 17.8 µM (active). With `CS(=O)(=O)Nc1cccc(-c2nc(NCc3cccs3)c3ccccc3n2)c1`, the concentration at half-maximal activity (AC50) is 3.16 µM (active). For the compound `COc1cccc(-c2nc(NCc3cnc(C)cn3)c3ccccc3n2)c1`, the half-maximal activity concentration (AC50) was 2.51 µM (active). In the case of `N[C@@H](Cc1cc(-c2ccc(Cl)cc2Cl)cc(CP(=O)(O)O)c1O)C(=O)O`, the AC50 entry is “inactive”.

`CC1CCCC(C)N1C(=O)c1cc(-c2ccc(Cl)c(Cl)c2)on1` (configuration not stated): the AC50 is 12.6 µM (active). The same measure, in the same setting: the result for `CCCN1C(=O)C(Cc2nc3ccccc3c(=O)n2C)c2ccccc21` (configuration not stated) reads 7.94 µM (active).

The record behind these values is PubChem BioAssay AID1851 (National Center for Advancing Translational Sciences (NCATS), 2009).
